Among all 1,400 compounds or so, about 10 (0.7%) were called active. The rule behind the calls is not given here. These entries were drawn from the full list. Results with a measured potency or affinity are listed apart.
Experiment: BHK-21 cell toxicity, dose response, cytotoxicity control, plate reader, cherry-pick samples (AID 687030);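 note: cells were exposed to compound for three days before reading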
Settings: BHK-21 cells; series mostly up to 19.5 µM

Row | Compound | outcome
1 | C=CCC1NS(=O)(=O)OC(COC)C1C (stereo not drawn) | inactive
2 | COCCCNc1oc(-c2ccccc2F)nc1C#N | inactive
3 | COc1ccc(-c2cc(NC=O)c3ncc(-c4cc(OC)c(OC)c(OC)c4)n3c2)c(OC)c1 | inactive
4 | COC(=O)C(Cc1csc2ccc(Cl)cc12)NC(=O)c1ccc(Cl)cc1 (stereo not drawn) | inactive
5 | COc1ccc(NC(=O)N[C@@H]2CC[C@@H](CCNS(=O)(=O)c3cccc(Cl)c3)O[C@@H]2CO)cc1 | inactive
6 | COc1ccc(NC(=O)N[C@H]2CC[C@@H](CCn3cc(C4(O)CCCC4)nn3)O[C@@H]2CO)cc1 | inactive
7 | O=C(c1cccc(Cl)c1)N1CCC2(CC1)NCCc1[nH]cnc12 | inactive
8 | O=C(NCCN1CCOCC1)c1ccc2c(c1)N(Cc1ccc(F)cc1)C(=O)CS2 | inactive
9 | Cc1ccc(C(=O)NCC(=O)NCC(c2cccs2)N2CCOCC2)cc1C (stereo not drawn) | inactive
10 | C[C@@H]1CN([C@H](C)CO)C(=O)c2cc(NC(=O)Nc3ccc(C(F)(F)F)cc3)ccc2O[C@H]1CN(C)C(=O)NC1CCCCC1 | inactive
11 | CCCN(C)C1CN(Cc2cn(Cc3ccc(C)cc3)nn2)S(=O)(=O)C1 (stereo not drawn) | inactive
12 | COc1ccccc1N1CCN(Cc2cnc3ccc(Cl)cn23)CC1 | inactive
13 | C[C@H]1CN([C@@H](C)CO)C(=O)c2cccc(NC(=O)C3CCCCC3)c2O[C@@H]1CN(C)Cc1ccc(C(=O)Nc2ccccc2N)cc1 | inactive
14 | C[C@@H]1CCCCO[C@@H](CN(C)C(=O)Nc2cccc3ccccc23)[C@H](C)CN([C@H](C)CO)C(=O)c2cc(NC(=O)CCC(F)(F)F)ccc2O1 | inactive
15 | CCOC(=O)C1CCCN(c2c(N3CCOCC3)c(=O)c2=O)C1 (stereo not drawn) | inactive
16 | O=C(CN1CCN(C(=O)C2CCC2)CC1)Nc1ccc(F)cc1 | inactive
17 | CCCCNC(=O)O[C@H]1C[C@@H]2CCN3C(=O)CCC[C@H]([C@H]1Cc1ccccc1)[C@H]23 | inactive
18 | Cn1cnc(S(=O)(=O)N[C@@H]2CC[C@H](CC(=O)NCC3CCCCC3)O[C@@H]2CO)c1 | inactive
19 | CCC1(c2ccccc2)NC(=O)N(CC(=O)Nc2ccccc2C(=O)N2CCCCC2)C1=O (stereo not drawn) | inactive
20 | CS(=O)(=O)c1cccc(-c2nnc(NC(=O)c3ccc(S(=O)(=O)N4CCCC4)cc3)o2)c1 | inactive

Row | Compound | outcome
21 | Clc1cc(Br)ccc1OCCOCCN1CCCC1 | inactive
22 | Clc1cc(Br)ccc1OCCCn1ccnc1 | inactive
23 | c1cc(-c2ccc(N3CCOCC3)cc2)n2cnnc2c1 | inactive
24 | COc1ccc(C2CC(c3ccccc3)=NN2S(=O)(=O)c2ccccc2)c(OC)c1 (stereo not drawn) | inactive
25 | O=C(C[C@@H]1CC[C@@H]2[C@H](COC[C@H](O)CN2CC2CCOCC2)O1)N1CCOCC1 | inactive
26 | C[C@H](NC(=O)CCCOc1ccc(Cl)cc1Cl)c1nnc2ccccn12 | inactive
27 | Cc1ccc(NC(=O)c2nc[nH]c2C(=O)N[C@@H](C)C(=O)OC(C)(C)C)cc1 | inactive
28 | Cc1ccc(NC(=O)c2ccc3c(c2)OCO3)cc1Cl | inactive
29 | COc1ccc(OC)c(CN2C(=O)CN(S(C)(=O)=O)CC2(C)C(=O)NCc2ccccc2)c1 (stereo not drawn) | inactive
30 | CNC(=O)C[C@H]1CC[C@@H]2[C@H](COC[C@@H](O)CN2C(=O)Nc2ccc3c(c2)OCO3)O1 | inactive
31 | CN(C)C1(CNC(=O)C2CCN(S(=O)(=O)c3ccccc3C(F)(F)F)CC2)CCCCC1 | inactive
32 | CC(C)(C)c1ccc(NC(=O)NC2CCCc3ccccc32)cc1 (stereo not drawn) | inactive
33 | Cc1ccnc(NC(=O)c2ccc(Cl)c(S(=O)(=O)N3CCCC3)c2)c1 | inactive
34 | COc1cccc(NC(=O)CN(C)C(=O)c2cccc(S(=O)(=O)N3c4ccccc4CC3C)c2)c1 (stereo not drawn) | inactive
35 | O=C(O)[C@]1(S(=O)(=O)c2ccccc2)C[C@@H]2ON=C(c3cccc(Br)c3)[C@@H]2C1 | inactive
36 | COc1cccc(-c2ncc3ccccc3c2COC(=O)c2ccc(F)cc2)c1 | inactive
37 | COc1ccc(C(N)c2csc(Nc3cc(Oc4ccccc4)ncn3)n2)cc1 (stereo not drawn) | inactive
38 | CCN1[C@H](C(=O)NCCCN(C)C)[C@@H](CO)[C@@H]2Cn3c(ccc(-c4cccc(F)c4)c3=O)[C@@H]21 | inactive
39 | Cc1nc(CCNC(=O)CC2C(=O)NCCN2CC(C)C)nc2c1CCC2 (stereo not drawn) | inactive
40 | CCCS(=O)(=O)N1CCCC(C(=O)NCCc2cccc(C)c2)C1 (stereo not drawn) | inactive

Row | Compound | outcome
41 | C[C@@H]1CN([C@@H](C)CO)S(=O)(=O)c2ccc(-c3ccncc3)cc2O[C@H]1CN(C)C(=O)CC1CC1 | inactive
42 | CC(=O)NC[C@H]1[C@H](c2ccc(-c3ccccc3F)cc2)[C@@H](CO)N1C(=O)C1CC1 | inactive
43 | N#C[C@@H]1[C@H](c2ccc(-c3ccccc3F)cc2)[C@H](CO)N1C(=O)C1CC1 | inactive
44 | CCCNC(=O)C1(C)CCCN(Cc2ccc(C#N)cc2)C1 (stereo not drawn) | inactive
45 | O=C(c1cc(-c2cccs2)on1)N1CCCc2ccccc21 | inactive
46 | O=C1CCN(CCc2ccccc2)CCN1[C@H](COc1ccccc1)c1ccccc1 | inactive
47 | O=C1CN(C(=O)COC(=O)c2c(F)cccc2Cl)c2ccccc2N1 | inactive
48 | COc1ccc(NC(=O)COC(=O)c2c(C)noc2C)cc1Cl | inactive
49 | C[C@H]1[C@H](c2ccccc2)C[C@@H](C(=O)O)C1(C)C | inactive
50 | COc1c(Cl)cc(Br)c(OC)c1C(=O)NC(=O)Nc1nc(C)cc(C)n1 | inactive
51 | CCCc1nc2c(C)cc(Br)cn2c1Cc1ccc(OC)cc1C | inactive
52 | CCN(c1ccccc1)S(=O)(=O)c1ccc(C(=O)N2CCN(c3ccccc3F)CC2)cc1 | inactive
53 | CCCN1C[C@H](C)[C@H](OC)CN(C)C(=O)c2cc(NS(=O)(=O)c3cn(C)cn3)ccc2OC[C@@H]1C | inactive
54 | C#CCNC(=O)C[C@@H]1C[C@@]2(C(=O)OC)CCCCC=C2N(Cc2cccc3ccccc23)C1=O | inactive
55 | COc1ccc2c3c([nH]c2c1)[C@H](CO)N(C(=O)c1ccccc1)CC31CN(S(=O)(=O)c2cccs2)C1 | inactive
56 | COc1cccc(S(=O)(=O)N2CC3(CN(C(=O)Nc4ccc(F)cc4)[C@H](CO)c4[nH]c5cc(OC)ccc5c43)C2)c1 | inactive
57 | COc1ccccc1NC(=O)N1CCN(c2ccccn2)CC1 | inactive
58 | CCOC(=O)C[C@H]1c2ccccc2S(=O)(=O)N1c1ccccc1 | inactive
